In all, about 94,000 compounds went through this assay and about 4,000 (4.3%) were called active. Not shown: some 29% with an inconclusive outcome. Only a selection was taken, and actives are over-represented in it overall. A number with no mark means an inactive call. The call rests on the fitted dose curve; in most records, active means well fitted inhibition curve with a large enough effect; inconclusive means small, poorly fitted or top-dose-only effect; inactive means no such curve, though single readings can be large or run the other way.
assay: Cytotoxic Profiling in NIH 3T3 Cell Line of Diverse Libraries Using Quantitative High-Throughput Screening; details: NIH 3T3 viability, CellTiter-Glo ATP luminescence, 48-72 h; series mostly up to 96.7 µM; activity change, negative = cytotoxicity: at the top concentration; further: nearly all actives have a fitted effect of over 55% in size
Method in brief: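 Cells were seeded at 400 per well, treated with pin-transferred compound, and kept 48 or 72 hr at 37 °C before CellTiter-Glo addition and luminescence imaging of cellular ATP.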
On the % scale 0 is the no-effect control and ±100 the full control effect; potency means the concentration at half of the fitted maximal effect.

SMILES | activity change, negative = cytotoxicity | outcome | Potency
O=C(NCc1cccnc1)c1nc(-c2ccc(Cl)nc2)c2cnccn12 |  | inactive | 
CC(=O)N[C@@H]1CN(Cc2cn[nH]c2-c2ccc(F)cc2)C[C@H]1CO | -7.37% |  | 
CN(C)C[C@@H]1CN(c2ncccn2)C[C@H]1NC(=O)Cc1ccccc1Cl | -7.01% |  | 
O=C1NC2(CCCN([S+](=O)([O-])c3ccccc3)C2)COc2ccccc21 (configuration not stated) |  |  | 22.4 µM (active)
COCC(=O)NCCC1CCN(C(=O)Nc2cc(F)cc(F)c2)CC1 | -8.74% |  | 
CCC(CC)NC(=O)C1Cn2cccc2C(=O)N1Cc1cccnc1 (configuration not stated) | -2.79% |  | 
Cn1cccc1C(=O)N1CCCC(c2nc(-c3ccccc3)no2)CCNC(=O)CC1 (configuration not stated) | -6.19% |  | 
COc1ccccc1-n1c(=O)c(C(=O)N2CCN([S+](=O)([O-])c3cccs3)CC2)nc2cccnc21 | 4.07% |  | 
COc1ccc(CCc2nc(NC(=O)Cn3nc4c(cc3=O)CCCCC4)n[nH]2)cc1 | -23.8% |  | 
COc1ccccc1C(=O)N1CCCN(c2ccc3nnc(C)n3n2)CC1 |  | inactive | 
Cc1cccc(-c2noc([C@@H]3Cc4nc[nH]c4CN3C(=O)CCC(=O)O)n2)c1 | -4.77% [at 174 µM] |  | 
COc1ccc(C2Cn3nnc(-c4noc(-c5sccc5C)n4)c3CO2)cc1 (configuration not stated) | 0.859% |  | 
CC(=O)N1CCC2(CC1)CN(C(=O)Cc1cccc(Cl)c1)CCO2 | 3.86% |  | 
Cc1ccc(Cl)cc1NC(=O)CN1C(=O)NC(c2ccc(Cl)cc2)C2=C1COC2=O (configuration not stated) |  |  | 35.5 µM (active)
O=C(Nc1ccccc1)C1CN(S(=O)(=O)c2cccnc2)CC12CCCCC2 (configuration not stated) |  | inactive | 
CN(C)S(=O)(=O)N1CCCOCCNC(=O)[C@@H]2CCC[C@@H]21 | -8.75% |  | 
O=C(Cn1c2c(c(=O)n1Cc1ccccc1)CCN(Cc1ccccc1)C2)NCc1cccc(Cl)c1 | -22.1% |  | 
Cc1noc(C)c1S(=O)(=O)N1CCC2(CC1)CN(c1ccccc1)C2=O | -6.57% |  | 
CCOC(=O)N1CCC(=O)N(Cc2ccccc2)Cc2cc(OC)ccc21 | -26.4% |  | 

SMILES | activity change, negative = cytotoxicity | outcome | Potency
C=CCOc1cccc(-c2nnc(CCC(=O)NCc3ccccc3)c(=O)[nH]2)c1 | -25% |  | 
Cc1nn(-c2ccc(C(C)C)cc2)c(C)c1[C@@H]1C=C[C@@H](NC(=S)NCC(C)C)C1 |  |  | 22.4 µM (active)
CCn1c(C2CCCN(C(=O)c3ccc(C(C)(C)C)cc3)C2)nn(C)c1=O (configuration not stated) | -23.2% |  | 
O=C(N1CCN(c2cc(-c3ccc(Cl)cc3)[nH]n2)CC1)C1(c2ccccc2)CC1 |  |  | 35.5 µM (active)
Cc1cnc(-c2cccnc2)n1C1CCN(S(=O)(=O)c2cccc(F)c2)CC1 | -7.18% |  | 
COc1cccc(C(=O)Nc2ccc3c(c2)CN(Cc2ccc(OC)cc2OC)C(=O)CO3)c1 | -28.5% |  | 
O=C1NC(=NC2CCCCC2)C2(CCN([S+](=O)([O-])c3ccccc3)C2)N1c1cccnc1 (configuration not stated) | 3.46% |  | 
CC(=O)NC[C@@H]1C=C(C)[C@H](CC(=O)N2CCCC2)C[C@H]1C(C)C | 3.57% [at 174 µM] |  | 
COc1ccc(-c2cccc(C(=O)N3CCN(C(=O)Cc4cccc(Cl)c4)CC3)c2)nn1 | -25.1% |  | 
Cc1noc(C)c1CC(=O)NCC12CCC=C1N(Cc1ccccc1)C(=O)CC2 (configuration not stated) | -15% |  | 
Cc1ncc2c(c1CNC(=O)c1ccccc1F)CCN(C(=O)Cc1cccc(F)c1)C2 | -9.27% |  | 
COc1ccc(-c2ccc3ncc(Nc4cc(F)cc(N5CCOCC5)c4)n3n2)cn1 | -19.1% [at 138 µM] |  | 
O=C(c1ccccn1)N1CCn2c(nnc2C2CCCNC2)C1 (configuration not stated) | 4.23% [at 138 µM] |  | 
COc1ccccc1-c1onc(C)c1C(=O)NCc1ccc(Cl)cc1 | -28.6% |  | 
COc1ccccc1CN1CC[C@@H](CO)N(C)c2ncccc2C1 |  |  | 35.5 µM (active)
Clc1ccc(-c2nnc3n2CCN(Cc2cccc4ccccc24)C3)cc1 | -1.44% |  | 
COc1ccc(CNC(=O)c2noc(-c3ccc(F)cc3)n2)cc1 |  | inactive | 
CCC(CC)C(=O)NC1CCN(c2cnn(CCOC)c(=O)c2)CC1 | -18.5% |  | 
O=C(CC1CC1)N1C[C@H]2OC(=O)N(CCc3cccc(Cl)c3)[C@H]2C1 | -8.22% |  | 

SMILES | activity change, negative = cytotoxicity | outcome | Potency
Cc1cccc(OCCc2noc(C3CCCN3C(=O)c3ccnn3C)n2)c1 (configuration not stated) | -15.3% |  | 
CN(C)C[C@@H]1CN(C)C[C@H]1NC(=O)c1cnn(C)c1 | -4.02% |  | 
CNC(=O)[C@@H](c1ccccc1F)N1CCC[C@H]1C(=O)NCCOC | -12.7% [at 174 µM] |  | 
Cc1nc(CCNC(=O)C2CCCN(c3nc(-c4ccccc4)nc4c3CCC4)C2)n[nH]1 (configuration not stated) | -19.5% |  | 
CC(C)NC(=O)NC[C@H]1O[C@@H]2C[C@@H](CC(=O)NCc3nccn3C)O[C@@H]2[C@@H]1O | -20.6% [at 174 µM] |  | 
CCn1ccc(C(=O)N2C[C@@H]3CCCN4CCC[C@@H]([C@H]34)[C@H]2CCCC(=O)Nc2ccccc2)n1 | 1.62% |  | 
O=C(NCc1cccnc1)C1CCC(=O)N1C1CCNCC1 (configuration not stated) | -3.85% |  | 
Cc1ccc(Nc2ccnc(N3CCCC3C(=O)N3CCC(Cc4ccccc4)CC3)n2)cc1 (configuration not stated) |  |  | 20 µM (active)
CN1C[C@@H](NC(=O)c2ccccc2)C[C@H]1c1nc(-c2ccccc2)no1 | -17.1% [at 174 µM] |  | 
CCN1CCN(CCNC(=O)C2Cn3cccc3C(=O)N2Cc2cccnc2)CC1 (configuration not stated) | -3.23% |  | 
COc1ccc(CC(=O)N2CCC[C@H]2c2nc(-c3ccccc3)no2)cc1 | -21.5% |  | 
N[C@@H](Cc1cnc[nH]1)C(=O)N1CCC(c2cc(N3CCCC3)ncn2)CC1 | -4.08% |  | 
CC1=C[C@@H](CNC2CC2)[C@H](C(C)C)C[C@H]1Cc1nnc(-c2ccc(C)cc2)o1 |  |  | 39.8 µM (active)
COc1ccc(-c2cc(C(=O)NCC#N)c3cnn(C)c3n2)cc1 |  |  | 15.8 µM (active)
Cc1cc(C2CCCN2C(=O)c2ccc(F)c(F)c2)on1 (configuration not stated) | -11.7% |  | 
CN(Cc1cccc(C(F)(F)F)c1)Cc1cccc(C(F)(F)F)c1 | -4.01% |  | 
Cc1c[nH]c(CN2CCCC(CCc3ccc(F)cc3F)C2)c(C)c1=O (configuration not stated) |  |  | 50.1 µM (active)
Cc1cccc(-c2cc(C3CCN(S(=O)(=O)c4cccc(C#N)c4)CC3)[nH]n2)c1 |  |  | 5.01 µM (active)
Cc1nc(C)c(C(=O)N2CCN(C(=O)N(C)C)[C@@H]3CS(=O)(=O)C[C@@H]32)s1 | -15.2% |  | 

Source: PubChem BioAssay AID1345082 (National Center for Advancing Translational Sciences (NCATS), 2018)
